# This is part of a sample that, as a whole, favours compounds with a hit. Of some 83,000 tested, about 20% had one in any assay.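 Interpretation: 100, growth as untreated; towards 0, rising growth inhibition; 0, no net growth; 0 to -100, cell death. Compounds scoring below 10 were considered active.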 Values without a mark were called inactive. Active and inactive are the calls of the source.
# System: MDA-MB-468 breast
# Test: NCI-60 one-dose screen, 48 h (100 = growth as untreated, 0 = no growth, -100 = all killed)
# Settings: 10 µM unless noted
row,SMILES,growth
1,Cc1ccc(S(=O)(=O)Nc2ccc(-c3cc(-c4cccc(F)c4)c(C#N)c(=O)[nH]3)cc2)cc1,67.9%
2,COc1cc(CC(=O)c2ccc(O)c(OC)c2)ccc1O,101%
3,COc1ccc(CCN2CCCN3C2=Nc2ccccc2S3(=O)=O)cc1,5.24% (active)
4,CN1C(=O)N(C)C2C1NN=c1s/c(=C\c3ccc([N+](=O)[O-])cc3)c(=O)n12 (stereo unspecified),53.4%
5,CC/C(=C(/c1ccc(Cl)cc1)c1ccc(OCCN(C)C)cc1)c1ccc(Cl)cc1,50.7%
6,CCc1ccc(NC(=O)N[C@@H](Cc2cc(F)cc(F)c2)C(=O)N[C@@H]2C(=O)N3CCC[C@H]3C(=O)N3CCO[C@H](C)[C@H]3C(=O)N[C@@H](CO)C(=O)N3C[C@H](C)C[C@H]3C(=O)O[C@H]2C)c(F)c1,-7.66% (active)
7,O=C(NCCNc1nccc(-c2c(-c3cccc(O)c3)nc3sccn23)n1)c1ccccc1,54.7%
8,N#Cc1cccc(-c2ccc3c(c2)NC(=O)/C3=C\c2ccc[nH]2)c1,-20.1% (active)
9,O=C(/C=C/c1ccc(Cl)cc1)c1ccc(Nc2nc(NCCO)nc(Nc3ccc(Cl)cc3)n2)cc1,68.4%
10,COc1ccc(C(=O)c2cc3c(N)c(C(=O)Nc4cccc(Cl)c4)sc3nc2C)cc1,10.5%
11,Cn1ccnc1C(=O)/C=C/c1ccc(C(=O)Nc2ccc(F)cc2)cc1,14.9%
12,COc1cc(OC)c(/C=C/S(=O)(=O)Cc2cnc(OC)c(N)c2)c(OC)c1,23.6%
13,CN1CCN(CCCN2c3ccccc3Sc3ccc(C(F)(F)F)cc32)CC1,-2.21% (active)
14,CC[C@]12C=CCN3CC[C@@]4(c5cc(NC(=O)CCC(=O)OCc6cn(Cc7ccc(F)cc7)nn6)c(OC)cc5N(C)[C@H]4[C@@](O)(C(=O)OC)[C@@H]1OC(C)=O)[C@@H]32,104%
15,CC/C(=N\N=C(/CC)c1ccc(Br)cc1)c1ccc(Br)cc1,110%
16,Nc1cc2[nH]c(=O)c3ccccc3c2cc1Br,-50.6% (active)
17,COc1cc(C2Nc3ccccc3S2)cc(CN2CCOCC2)c1O (stereo unspecified),26.3%
18,CCOC(=O)C1C(=O)C=C(c2cc(OC)c(OC)c(OC)c2)CC1c1sc(N(C)Cc2ccccc2)nc1Cl (stereo unspecified),71.2%

row,SMILES,growth
1,C#CC(=O)Nc1cccc(Nc2nc3c(c(NCc4ccccc4)n2)CCCC3)c1,-54.7% (active)
2,COc1ccc(-c2ccc(C)n2-c2ccc(-c3nc4ccccc4s3)cc2)cc1,3.77% (active)
3,Cc1ccc(-c2cc(-c3ccc(N(C)C)cc3)n3c(n2)nc2ccccc23)cc1,-0.434% (active)
4,Cc1nc(NN)c([N+](=O)[O-])c(NN)n1,122%
5,O=c1cc(C(F)(F)F)c2cc(-c3cc4ccccc4c(=O)o3)c(O)cc2o1,61.4%
6,Cc1ccccc1NC(=O)Oc1ccc(Cl)cc1C(=O)c1ccccc1,88.2%
7,c1ccc(C(Nc2ccccn2)(c2ccccc2)c2ccccc2)cc1,52.7%
8,COc1cc(N2CCC(N3CCN(C)CC3)CC2)ccc1Nc1ncnc(Nc2ccccc2S(=O)(=O)C(C)C)n1,110%
9,Oc1ccc(-c2nn(-c3ccccc3)cc2-c2nc3ccccc3s2)cc1,90.1%
10,CN1C(=O)/C(=C2\SC(=Nc3ccccc3)N(Nc3ccccc3)C2=O)c2ccccc21,94.7%
11,COc1cc2ccnc(C=O)c2cc1OC,82.5%
12,CN1CCN(c2ccc(-c3ccc4ncc(C#N)c(Nc5ccc(F)c(Cl)c5)c4c3)cn2)CC1,10.6%
13,CCOC(=O)C1=C(C)N2C(=NC3=C(CCCC/C3=C\c3ccccc3)C2c2ccccc2)S1 (stereo unspecified),103%
14,O=C(O)CNS(=O)(=O)c1ccc(OCCOc2ccc(S(=O)(=O)NCC(=O)O)cc2)cc1,97.7%
15,C=CC(O)CCC (stereo unspecified),109%
16,CC1(C)C(=O)/C(=C\c2cccnc2)C[C@]2(C)[C@H]3CC[C@@H]4[C@H]5[C@H](C(=O)/C=C/c6cccnc6)CC[C@]5(C(=O)O)CC[C@@]4(C)[C@]3(C)CC[C@@H]12,-46.4% [100 µM] (active)
17,COC(=O)c1nc(=S)[nH]c(C(=O)OC)c1C(=O)c1ccc(OC)cc1,94.7%
18,Cc1oc2nc[nH]c(=O)c2c1C(=O)/C=C/c1ccc(Br)cc1,-55.4% (active)
